PubChem BioAssay (NCI)
This is part of a sample that, as a whole, favours compounds with a hit. Of some 79,000 tested, about 15% had one in any assay. Values without a mark were called inactive. Activity calls are given as the source filed them. No stated cut-off is given here; in the data, active means growth inhibition above about 70%; inactive means the rest.

How the values were obtained:
[1] = NCI Yeast Anticancer Drug Screen. Data for the rad52 strain (AID 147);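 further: 0% = growth of vehicle-treated control cultures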; conditions: S. cerevisiae rad52 mutant growth inhibition, stronger effect = higher value
How it was run: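 Screen used a yeast mutant impaired in DNA repair. After compound exposure, growth was measured. Values reflect inhibition compared with vehicle-treated cells.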

[2] = NCI Yeast Anticancer Drug Screen. Data for the wt1 strain (AID 149);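 further: 0% = growth of vehicle-treated wt1 cultures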; conditions: S. cerevisiae wt1 strain (SPY 50644) growth inhibition, stronger effect = higher value
How it was run: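 Each compound is tested on wt1 yeast and the loss of growth versus vehicle gives the inhibition value.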

[3] = NCI Yeast Anticancer Drug Screen. Data for the rad50EPP+ strain (AID 151);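 further: 0% = growth of vehicle-treated control cultures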; conditions: S. cerevisiae rad50 mutant strain, stronger effect = higher value
How it was run: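 Exposing the rad50EPP+ strain to each compound, growth was compared with vehicle-only cultures to give inhibition.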

[4] = NCI Yeast Anticancer Drug Screen. Data for the mgt1 strain (AID 153); conditions: S. cerevisiae mgt1 mutant growth inhibition, stronger effect = higher value
How it was run: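 Genetically defined yeast (mgt1) treated with compound; inhibition of growth expressed against vehicle-treated controls.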

[5] = NCI Yeast Anticancer Drug Screen. Data for the rad50 strain (AID 155);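 further: 0% = growth of vehicle-only cultures of the same strain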; conditions: S. cerevisiae rad50 strain growth inhibition, stronger effect = higher value
How it was run: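 Vehicle-treated cultures provide the reference for the growth inhibition reported for compound-exposed, repair-deficient yeast.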

[6] = NCI Yeast Anticancer Drug Screen. Data for the mec2-1 strain (AID 157); conditions: S. cerevisiae mec2-1 strain, stronger effect = higher value
How it was run: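 Readout is yeast growth inhibition, normalised to vehicle-treated controls, in the mec2-1 strain exposed to compound.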

[7] = NCI Yeast Anticancer Drug Screen. Data for the rad14 strain (AID 159);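 further: 0% = growth of vehicle-treated control cultures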; conditions: S. cerevisiae rad14 strain growth inhibition, stronger effect = higher value
How it was run: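 Inhibition of growth is reported for a repair-deficient yeast mutant following compound treatment, calculated relative to cultures that received vehicle.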

[8] = NCI Yeast Anticancer Drug Screen. Data for the sgs1 mgt1 strain (AID 161);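 further: 0% = growth of cultures given vehicle only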; conditions: S. cerevisiae sgs1 mgt1 strain, stronger effect = higher value
How it was run: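 Percent growth inhibition was derived by comparing compound-exposed mutant yeast with vehicle-exposed cultures. The strain carries alterations in DNA damage repair.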

[9] = NCI Yeast Anticancer Drug Screen. Data for the CLN2oe strain (AID 163);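 further: 0% = growth of vehicle-only control cultures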; conditions: S. cerevisiae CLN2oe strain, stronger effect = higher value
How it was run: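 Values reflect how much compound exposure reduced yeast growth, referenced to vehicle-exposed cells. Assay organism is a strain with a defined genetic change affecting cell-cycle control.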

[10] = NCI Yeast Anticancer Drug Screen. Data for the cln2 rad14 strain (AID 165);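 further: 0% = growth equal to vehicle treated cultures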; conditions: S. cerevisiae cln2 rad14 strain, stronger effect = higher value
How it was run: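 Relative to vehicle controls, growth inhibition of compound-treated cln2 rad14 yeast was recorded.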

[11] = NCI Yeast Anticancer Drug Screen. Data for the bub3 strain (AID 167); conditions: S. cerevisiae bub3 mutant strain, stronger effect = higher value
How it was run: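 Mutant yeast screening strain plus compound; vehicle-treated cultures serve as the 0% inhibition reference.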

[12] = NCI Yeast Anticancer Drug Screen. Data for the wt2 strain (AID 169); conditions: S. cerevisiae wt2 strain growth inhibition, stronger effect = higher value
How it was run: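 Values express reduction in yeast growth under compound treatment, referenced to vehicle-treated cells.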

[13] = NCI Yeast Anticancer Drug Screen. Data for the mlh1 strain (AID 171);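 further: 0% = growth of vehicle-treated control cultures of the same strain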; conditions: S. cerevisiae mlh1 strain growth inhibition, stronger effect = higher value
How it was run: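 Steps: expose the defined-mutant yeast strain to compound; expose a parallel culture to vehicle; measure growth; express compound effect as inhibition relative to the vehicle culture.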

[14] = NCI Yeast Anticancer Drug Screen. Data for the sgs1 strain (AID 173);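 further: 0% = growth of vehicle-only control cultures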; conditions: S. cerevisiae sgs1 mutant, stronger effect = higher value
How it was run: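 Treat defined-mutant yeast with compound; measure growth; calculate inhibition relative to vehicle-treated cells.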

[15] = NCI Yeast Anticancer Drug Screen. Data for the mlh1 rad18 strain (AID 175); conditions: S. cerevisiae mlh1 rad18 strain growth inhibition, stronger effect = higher value
How it was run: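 Test agents were incubated with a yeast strain of defined genotype (DNA damage repair defect). Inhibition of growth was derived by comparison with vehicle-exposed cultures.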

[16] = NCI Yeast Anticancer Drug Screen. Data for the rad18 strain (AID 177); conditions: S. cerevisiae rad18 mutant growth inhibition, stronger effect = higher value
How it was run: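 A genetically defined yeast mutant impaired in DNA damage repair was treated with test compounds, then its growth was measured against cultures receiving vehicle alone.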

[17] = at 5.0 µM (retest, dose inferred, filed as 0.5)
[18] = at 50.0 µM (retest, dose inferred, filed as 5.0)

Compound: O=C(CSC(=S)N1CCCCC1)Nc1nc2c(s1)CCCC2
- growth inhibition ([1]; at 1.2 µM): 1%
- growth inhibition ([1]; at 3.7 µM): 6%
- growth inhibition ([1]; at 11.0 µM): 6%
- growth inhibition ([1]; at 33.0 µM): 41%
- growth inhibition ([1]; at 100.0 µM): 79% (active)
- growth inhibition ([2]; at 1.2 µM): -9%
- growth inhibition ([2]; at 3.7 µM): -11%
- growth inhibition ([2]; at 11.0 µM): -13%
- growth inhibition ([2]; at 33.0 µM): 3%
- growth inhibition ([2]; at 100.0 µM): 79% (active)
- growth inhibition ([3]; at 1.2 µM): 21%
- growth inhibition ([3]; at 3.7 µM): 31%
- growth inhibition ([3]; at 11.0 µM): 38%
- growth inhibition ([3]; at 33.0 µM): 40%
- growth inhibition ([3]; at 100.0 µM): 41%
- growth inhibition ([4]; at 1.2 µM): -8%
- growth inhibition ([4]; at 3.7 µM): -7%
- growth inhibition ([4]; at 11.0 µM): -16%
- growth inhibition ([4]; at 33.0 µM): 17%
- growth inhibition ([4]; at 100.0 µM): 85% (active)
- growth inhibition ([5]; at 1.2 µM): -11%
- growth inhibition ([5]; at 3.7 µM): -2%
- growth inhibition [5, 17]: 31%
- growth inhibition ([5]; at 11.0 µM): -16%
- growth inhibition ([5]; at 33.0 µM): 26%
- growth inhibition [5, 18]: 68%
- growth inhibition ([5]; at 50.0 µM): 74.3% (active)
- growth inhibition ([5]; at 100.0 µM): 83% (active)
- growth inhibition ([6]; at 1.2 µM): 7%
- growth inhibition ([6]; at 3.7 µM): -9%
- growth inhibition [6, 17]: -4%
- growth inhibition ([6]; at 11.0 µM): 1%
- growth inhibition ([6]; at 33.0 µM): 1%
- growth inhibition [6, 18]: 45%
- growth inhibition ([6]; at 50.0 µM): 56.6%
- growth inhibition ([6]; at 100.0 µM): 79% (active)
- growth inhibition ([7]; at 1.2 µM): -9%
- growth inhibition ([7]; at 3.7 µM): -14%
- growth inhibition ([7]; at 11.0 µM): -6%
- growth inhibition ([7]; at 33.0 µM): 11%
- growth inhibition ([7]; at 100.0 µM): 73% (active)
- growth inhibition [8, 17]: 17%
- growth inhibition [8, 18]: 87% (active)
- growth inhibition ([8]; at 50.0 µM): 86% (active)
- growth inhibition ([9]; at 1.2 µM): 3%
- growth inhibition ([9]; at 3.7 µM): -6%
- growth inhibition ([9]; at 11.0 µM): -14%
- growth inhibition ([9]; at 33.0 µM): 0%
- growth inhibition ([9]; at 100.0 µM): 61%
- growth inhibition [10, 17]: 11%
- growth inhibition [10, 18]: 70% (active)
- growth inhibition ([10]; at 50.0 µM): 72.2% (active)
- growth inhibition ([11]; at 1.2 µM): 5%
- growth inhibition ([11]; at 3.7 µM): -8%
- growth inhibition [11, 17]: 45%
- growth inhibition ([11]; at 11.0 µM): -4%
- growth inhibition ([11]; at 33.0 µM): 80% (active)
- growth inhibition [11, 18]: 92% (active)
- growth inhibition ([11]; at 50.0 µM): 86.5% (active)
- growth inhibition ([11]; at 100.0 µM): 85% (active)
- growth inhibition ([12]; at 1.2 µM): -7%
- growth inhibition ([12]; at 3.7 µM): -3%
- growth inhibition ([12]; at 11.0 µM): -2%
- growth inhibition ([12]; at 33.0 µM): 22%
- growth inhibition ([12]; at 100.0 µM): 88% (active)
- growth inhibition ([13]; at 1.2 µM): 24%
- growth inhibition ([13]; at 3.7 µM): 19%
- growth inhibition ([13]; at 11.0 µM): 14%
- growth inhibition ([13]; at 33.0 µM): 43%
- growth inhibition ([13]; at 100.0 µM): 84% (active)
- growth inhibition ([14]; at 1.2 µM): 22%
- growth inhibition ([14]; at 3.7 µM): 20%
- growth inhibition ([14]; at 11.0 µM): 15%
- growth inhibition ([14]; at 33.0 µM): 52%
- growth inhibition ([14]; at 100.0 µM): 92% (active)
- growth inhibition [15, 17]: 16%
- growth inhibition [15, 18]: 53%
- growth inhibition ([15]; at 50.0 µM): 78.6% (active)
- growth inhibition ([16]; at 1.2 µM): 27%
- growth inhibition ([16]; at 3.7 µM): 19%
- growth inhibition ([16]; at 11.0 µM): 25%
- growth inhibition ([16]; at 33.0 µM): 23%
- growth inhibition ([16]; at 100.0 µM): 76% (active)

Compound: COc1ccc(C/C=N/Nc2ccc([N+](=O)[O-])cc2)cc1OC
- growth inhibition ([1]; at 1.2 µM): 8%
- growth inhibition ([1]; at 3.7 µM): 12%
- growth inhibition ([1]; at 11.0 µM): 18%
- growth inhibition ([1]; at 33.0 µM): 39%
- growth inhibition ([1]; at 100.0 µM): 42%
- growth inhibition ([2]; at 1.2 µM): 4%
- growth inhibition ([2]; at 3.7 µM): 2%
- growth inhibition ([2]; at 11.0 µM): 5%
- growth inhibition ([2]; at 33.0 µM): -1%
- growth inhibition ([2]; at 100.0 µM): 2%
- growth inhibition ([3]; at 1.2 µM): 15%
- growth inhibition ([3]; at 3.7 µM): 29%
- growth inhibition ([3]; at 11.0 µM): 33%
- growth inhibition ([3]; at 33.0 µM): 35%
- growth inhibition ([3]; at 100.0 µM): 51%
- growth inhibition ([4]; at 1.2 µM): 2%
- growth inhibition ([4]; at 3.7 µM): 12%
- growth inhibition ([4]; at 11.0 µM): 9%
- growth inhibition ([4]; at 33.0 µM): 4%
- growth inhibition ([4]; at 100.0 µM): 23%
- growth inhibition ([5]; at 1.2 µM): 27%
- growth inhibition ([5]; at 3.7 µM): 36%
- growth inhibition [5, 17]: 9%
- growth inhibition ([5]; at 11.0 µM): 28%
- growth inhibition ([5]; at 33.0 µM): 56%
- growth inhibition [5, 18]: 97% (active)
- growth inhibition ([5]; at 50.0 µM): 98.1% (active)
- growth inhibition ([5]; at 100.0 µM): 66%
- growth inhibition ([6]; at 1.2 µM): 1%
- growth inhibition ([6]; at 3.7 µM): 3%
- growth inhibition [6, 17]: 16%
- growth inhibition ([6]; at 11.0 µM): 4%
- growth inhibition ([6]; at 33.0 µM): 1%
- growth inhibition [6, 18]: 98% (active)
- growth inhibition ([6]; at 50.0 µM): 97.3% (active)
- growth inhibition ([6]; at 100.0 µM): 6%
- growth inhibition ([7]; at 1.2 µM): 3%
- growth inhibition ([7]; at 3.7 µM): 12%
- growth inhibition ([7]; at 11.0 µM): 23%
- growth inhibition ([7]; at 33.0 µM): 25%
- growth inhibition ([7]; at 100.0 µM): 30%
- growth inhibition [8, 17]: 9%
- growth inhibition [8, 18]: 97% (active)
- growth inhibition ([8]; at 50.0 µM): 97.5% (active)
- growth inhibition ([9]; at 1.2 µM): 8%
- growth inhibition ([9]; at 3.7 µM): 6%
- growth inhibition ([9]; at 11.0 µM): 12%
- growth inhibition ([9]; at 33.0 µM): 1%
- growth inhibition ([9]; at 100.0 µM): 20%
- growth inhibition [10, 17]: -3%
- growth inhibition [10, 18]: 89% (active)
- growth inhibition ([10]; at 50.0 µM): 54.4%
- growth inhibition ([11]; at 1.2 µM): 3%
- growth inhibition ([11]; at 3.7 µM): 2%
- growth inhibition [11, 17]: 12%
- growth inhibition ([11]; at 11.0 µM): 8%
- growth inhibition ([11]; at 33.0 µM): 13%
- growth inhibition [11, 18]: 97% (active)
- growth inhibition ([11]; at 50.0 µM): 98.2% (active)
- growth inhibition ([11]; at 100.0 µM): 23%
- growth inhibition ([12]; at 1.2 µM): -2%
- growth inhibition ([12]; at 3.7 µM): -1%
- growth inhibition ([12]; at 11.0 µM): 5%
- growth inhibition ([12]; at 33.0 µM): 5%
- growth inhibition ([12]; at 100.0 µM): -3%
- growth inhibition ([13]; at 1.2 µM): -1%
- growth inhibition ([13]; at 3.7 µM): 6%
- growth inhibition ([13]; at 11.0 µM): 9%
- growth inhibition ([13]; at 33.0 µM): 11%
- growth inhibition ([13]; at 100.0 µM): 31%
- growth inhibition ([14]; at 1.2 µM): -17%
- growth inhibition ([14]; at 3.7 µM): -24%
- growth inhibition ([14]; at 11.0 µM): -8%
- growth inhibition ([14]; at 33.0 µM): 48%
- growth inhibition ([14]; at 100.0 µM): 73% (active)
- growth inhibition [15, 17]: 7%
- growth inhibition [15, 18]: 98% (active)
- growth inhibition ([15]; at 50.0 µM): 97.8% (active)
- growth inhibition ([16]; at 1.2 µM): 15%
- growth inhibition ([16]; at 3.7 µM): 43%
- growth inhibition ([16]; at 11.0 µM): 26%
- growth inhibition ([16]; at 33.0 µM): 20%
- growth inhibition ([16]; at 100.0 µM): 56%
